{"source": "PubChem BioAssay AID602410", "about": "(Johns Hopkins Ion Channel Center, 2012)", "note": "The whole screen tested about 340,000 compounds, of which about 2,800 (0.82%) were called active.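 How the source made its calls: active means B-score under library mean minus 4 SD, starting fluorescence ratio at most library mean plus 5 SD; inactive means the rest.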 Many of the other results were omitted from the sample, so actives are more common in it than they were."}
{"target": "Potassium channel subfamily K member 3 (Homo sapiens) (UniProt O14649)", "sequence (O14649 whole entry, looked up)": "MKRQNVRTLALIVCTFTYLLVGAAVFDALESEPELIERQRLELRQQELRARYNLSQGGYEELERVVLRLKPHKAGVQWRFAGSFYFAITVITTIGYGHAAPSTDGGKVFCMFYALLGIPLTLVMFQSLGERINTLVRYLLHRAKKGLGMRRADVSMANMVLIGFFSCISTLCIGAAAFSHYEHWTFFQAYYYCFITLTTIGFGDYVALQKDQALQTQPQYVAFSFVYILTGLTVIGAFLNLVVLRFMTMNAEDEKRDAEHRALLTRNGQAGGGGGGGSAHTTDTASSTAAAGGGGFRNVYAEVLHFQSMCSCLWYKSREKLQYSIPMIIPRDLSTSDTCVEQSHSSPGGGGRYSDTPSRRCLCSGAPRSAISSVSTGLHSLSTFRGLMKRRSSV", "test": "human KCNK3 channel inhibitors, primary screen, CHO cells, FluxOR thallium flux, B-score (AID 602410);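 on B-score: more negative B-score means stronger inhibition of thallium flux through KCNK3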", "details": "FluxOR fluorescence, at 10 µM; active compounds read low"}
{"compound": "CC(=O)c1c(Nc2ccccc2)sc(C(=O)c2ccccc2)c1C", "B-score": "inactive"}
{"compound": "Cc1ccc(S(=O)(=O)NCc2cn3ccsc3n2)c(C)c1", "B-score": "-20.8 (active)"}
{"compound": "CCN1CCN(c2c(Cl)cccc2NC(=O)c2ccc(Br)o2)CC1", "B-score": "inactive"}
{"compound": "COc1ccc(C(F)(F)F)cc1N/C=C\\c1nnnn1-c1ccc(C)cc1", "B-score": "inactive"}
{"compound": "COc1ccc(CN(C)C(C)C(=O)NC2CCCc3ccccc32)cc1", "note": "(stereo unspecified)", "B-score": "inactive"}
{"compound": "N#Cc1c(NC(=O)CCCN2C(=O)c3ccccc3C2=O)oc(-c2ccccc2)c1-c1ccccc1", "B-score": "inactive"}
{"compound": "COc1cccc(C(=O)NCCSc2ccc(Br)cc2)c1", "B-score": "-8.94 (active)"}
{"compound": "O=C(NCC(=O)N1CCCCCCC1)c1ccccc1Cl", "B-score": "inactive"}
{"compound": "COc1ccc(Oc2cn[nH]c2-c2ccc(OC)cc2O)cc1", "B-score": "inactive"}
{"compound": "CCOCc1c(C(=O)N2CCN(Cc3ccc(Br)s3)CC2)oc2ccccc12", "B-score": "inactive"}
{"compound": "COc1ccc(CN(C)C(=O)c2cc(-c3ccc(C)cc3C)nc3ccccc23)c(OC)c1OC", "B-score": "-12.7 (active)"}
{"compound": "O=C(COC(=O)CNS(=O)(=O)c1ccccc1)NC12CC3CC(CC(C3)C1)C2", "B-score": "inactive"}
{"compound": "CC1(c2ccccc2)NC(=O)N(CC(=O)Nc2cc(Cl)ccc2N2CCOCC2)C1=O", "note": "(stereo unspecified)", "B-score": "inactive"}
{"compound": "O=C(NC1CC1)C1CCCN(C(=O)NC2CCCCC2)C1", "note": "(stereo unspecified)", "B-score": "inactive"}
{"compound": "Cc1cc(C)cc(C(=O)NCCN2CCOCC2)c1", "B-score": "inactive"}
{"compound": "Cc1cccc(NC(=O)c2ccc(S(=O)(=O)N(C)c3ccccc3)cc2)n1", "B-score": "inactive"}
{"compound": "NS(=O)(=O)c1ccc(CCNC(=O)COC(=O)COc2cccc(C(F)(F)F)c2)cc1", "B-score": "inactive"}
{"compound": "COC(=O)c1ccccc1N=Nc1c(C)[nH][nH]c1=O", "B-score": "inactive"}
{"compound": "COc1ccc(C(C(=O)NC(C)(C)C)N(C(=O)Cn2nnc3ccccc32)c2ccc(C(C)=O)cc2)cc1O", "note": "(stereo unspecified)", "B-score": "inactive"}
{"compound": "O=C(NCc1ccccc1)C1=C[C@@H](c2ccc(C(F)(F)F)cc2)C[C@@H](OCc2ccc(CO)cc2)O1", "B-score": "inactive"}
{"compound": "Cc1ccc(SCC(=O)Nc2ccc3c(c2)OCCO3)cc1", "B-score": "inactive"}
{"compound": "COc1ccc(Cc2nnc(N/N=C/c3ccccc3O)[nH]c2=O)cc1OC", "B-score": "inactive"}
{"compound": "COc1cc(CNCc2ccc(OC)c3ccccc23)cc(OC)c1OC", "B-score": "inactive"}
{"compound": "COc1cc(NC(=O)c2ccccc2NS(=O)(=O)c2ccc(Cl)s2)cc(OC)c1", "B-score": "-9.84 (active)"}
{"compound": "Cc1cc(C)c(C)c(S(=O)(=O)N[C@@H](C)C(=O)OC(C)C(=O)NC(N)=O)c1C", "note": "(stereo partly specified)", "B-score": "inactive"}
{"compound": "Cc1nc(N2CCC(C)CC2)c2c(C)c(C(=O)Nc3cc(F)ccc3C)sc2n1", "B-score": "inactive"}
{"compound": "COc1ccc(Nc2ncnc3sc(-c4ccccc4)cc23)c(OC)c1", "B-score": "-12 (active)"}
{"compound": "CS/C(=C\\C(=O)c1ccco1)Nc1ccccc1Cl", "B-score": "-11.4 (active)"}
{"compound": "O=C(C(c1ccccc1)c1ccccc1)N1CCN(CC(O)COc2ccccc2)CC1", "note": "(stereo unspecified)", "B-score": "inactive"}
{"compound": "CN(C(=O)Cn1nnc(-c2ccc(F)cc2)n1)C1CCS(=O)(=O)C1", "note": "(stereo unspecified)", "B-score": "inactive"}
{"compound": "O=C1NC(c2ccncc2)Nc2sc3c(c21)CCCC3", "note": "(stereo unspecified)", "B-score": "inactive"}
{"compound": "N#Cc1c(NC(=O)CSc2nc3ccccc3c(=O)n2Cc2ccco2)sc2c1CCCC2", "B-score": "inactive"}
{"compound": "Cc1cccc(C)c1N1CCN(S(=O)(=O)N2CCCCC2)CC1", "B-score": "-11.9 (active)"}
{"compound": "CC1CCN(S(=O)(=O)c2ccc(NC(=O)C3CC(=O)N(c4ccccc4)C3)cc2)CC1", "note": "(stereo unspecified)", "B-score": "inactive"}
{"compound": "CCC(C)(C)NC(=O)/C=C/c1cc(OC)c(OC)c(S(=O)(=O)N2CCc3ccccc32)c1", "B-score": "inactive"}
{"compound": "O=C(Nn1c(SCc2ccc([N+](=O)[O-])cc2)nc2ccccc2c1=O)c1ccc(F)cc1", "B-score": "-9.24 (active)"}
{"compound": "CN(C)CCN(C(=O)C1=COCCO1)c1nc2ccc(Cl)cc2s1", "B-score": "inactive"}
{"compound": "Cc1ccc(C(=O)N/N=C\\c2cc(Br)c(Br)o2)cn1", "B-score": "inactive"}
{"compound": "Cc1nc(NC(CC(C)C)C(=O)O)c2nc(C)oc2n1", "note": "(stereo unspecified)", "B-score": "inactive"}
{"compound": "CC(Nc1nc(N2CCCC2)nc2ccccc12)c1ccccc1", "note": "(stereo unspecified)", "B-score": "inactive"}
{"compound": "COc1ccc(CC(=O)Nc2nc(-c3ccc(F)c(F)c3)cs2)cc1OC", "B-score": "-12.4 (active)"}
{"compound": "CONc1nc2nonc2nc1NOC", "B-score": "inactive"}
{"compound": "O=C(N/N=C/c1cccc(OCc2ccccc2)c1)c1ccc(Br)o1", "B-score": "-9.25 (active)"}
{"compound": "FC(F)(F)c1cccc(NC(=S)Nc2cccc(Cl)c2)c1", "B-score": "-10.9 (active)"}
{"compound": "CCOc1ccccc1Oc1cn[nH]c1-c1ccc(OC)cc1O", "B-score": "-8.87 (active)"}
{"compound": "CCSc1nsc(NC(=O)Nc2cccc(C(C)=O)c2)n1", "B-score": "inactive"}
{"compound": "COC(=O)[C@@H]1CC(O)CN1C(=O)C12CC3CC(CC(C3)C1)C2", "note": "(stereo partly specified)", "B-score": "inactive"}
{"compound": "O=C(CN(CC1CCCO1)C(=O)CNS(=O)(=O)c1ccc(Cl)cc1)NCc1ccccc1", "note": "(stereo unspecified)", "B-score": "inactive"}
{"compound": "CCC(C)(C)n1nnnc1C(c1ccc(OC)c(OC)c1)N1CCN(C(=O)c2ccco2)CC1", "note": "(stereo unspecified)", "B-score": "inactive"}
{"compound": "O=C(c1cccc(S(=O)(=O)Nc2ccccc2Cl)c1)N1CCN(C(=O)c2ccco2)CC1", "B-score": "inactive"}
{"compound": "CC(Sc1nnc(CNC(=O)c2ccccc2F)n1C)C(=O)Nc1nccs1", "note": "(stereo unspecified)", "B-score": "inactive"}
{"compound": "CCc1nnc(NC(=O)c2cccc(S(=O)(=O)N(C)c3ccc(OC)cc3)c2)s1", "B-score": "inactive"}
{"compound": "COc1ccc(CNc2ncnc3ccccc23)cc1", "B-score": "inactive"}
{"compound": "COc1ccc(NC(=O)c2cc3nc(-c4ccccc4)cc(C)n3n2)cc1OC", "B-score": "inactive"}
{"compound": "CCOC(=O)N1CCN(Cc2nc(Cc3cccc(C(F)(F)F)c3)no2)CC1", "B-score": "inactive"}
{"compound": "CCOC(=O)C1CCCN(C(=O)c2sc3nc(C)nc(N4CCOCC4)c3c2C)C1", "note": "(stereo unspecified)", "B-score": "inactive"}
{"compound": "c1ccc(C2c3[nH]c4ccccc4c3CCN2Cc2cccn2-c2cccnc2)nc1", "note": "(stereo unspecified)", "B-score": "inactive"}
{"compound": "COc1ccccc1N1CCN(C(=O)c2cn(-c3ccccc3)nc2-c2cccnc2)CC1", "B-score": "inactive"}
{"compound": "O=C1c2ccccc2C2=Nc3ccccc3SC(c3ccccc3F)C12", "note": "(stereo unspecified)", "B-score": "-12.4 (active)"}
{"compound": "O=[N+]([O-])c1ccc2c(c1)Nc1nc3ccccc3nc1N2", "B-score": "inactive"}
{"compound": "COc1ccc(C(C)=O)cc1CN1C(=O)NC2(CCCCC2C)C1=O", "note": "(stereo unspecified)", "B-score": "inactive"}
{"compound": "O=C(CCNS(=O)(=O)c1ccccc1C(F)(F)F)NCc1ccc2c(c1)OCO2", "B-score": "inactive"}
{"compound": "Cc1nn(CC(=O)Nc2nc3ccccc3s2)c(C)c1[N+](=O)[O-]", "B-score": "-10.5 (active)"}
{"compound": "CCn1c(SCC(=O)NC2CCCC2)nnc1-c1ccoc1C", "B-score": "inactive"}
{"compound": "C=CCNC(=O)C1CC2c3ccccc3C1c1ccccc12", "note": "(stereo unspecified)", "B-score": "inactive"}
{"compound": "COc1ccc(CC(=O)N[C@@H](CCSC)c2nc3ccccc3[nH]2)cc1", "B-score": "inactive"}
